Source: PubChem BioAssay
Only some compounds are listed: those with a hit (about 19% of all), similar ones and a draw of the others.
DT40 TDP1 no CPT – qHTS for Inhibitors of human tyrosyl-DNA phosphodiesterase 1 (TDP1): qHTS in cells in absence of CPT; actives 15% (n = 420,000); DT40 Tdp1-/- hTDP1 cells, no CPT, ATP luminescence, 48 h; Potency, µM (titrated, usually from 46.2 µM), inactives show at the top dose activity change, negative = growth inhibition, most hits filed as inhibitors; also: nearly all actives have a fitted effect of over 55% in size
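A cellular qHTS used chicken DT40 cells lacking endogenous Tdp1 but carrying stably transfected human TDP1. Compounds were applied without camptothecin, and cell growth kinetics were judged by ATP-dependent luminescence after ≥48 hr.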
KB-V1 MDR tox – qHTS assay for MDR1-selective chemotherapeutics: Primary screen using the drug-selected MDR subline cells KB-V1; KB-V1 MDR cells viability, CellTiter-Glo, 72 h; Potency, µM (titrated, usually from 46.1 µM), most hits filed as cytotoxic; actives 3.4% (n = 400,000); AID 1347076, 2019; also: nearly all actives have a fitted effect of over 60% in size
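Compound-treated KB-V1 multidrug-resistant cells, 72 h, 37 degrees C; viability by CellTiter-Glo. Fitted qHTS curves give the values.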
HT1080 IDH1KD tx – qHTS for induction of synthetic lethality in tumor cells producing 2HG: qHTS for the HT-1080-IDH1KD cell line | HT-1080 IDH1 knockdown viability, ATP luminescence, 48 h | Potency, µM (doses to about 46.1 µM), for the others: at the top dose activity, negative = toxicity, most hits filed as cytotoxic | actives 2% (n = 360,000) | AID 686971, 2013;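 also: 0% = DMSO wells and -100% = cell-free medium wells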
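% activity derives from luminescence (CellTiter-Glo), normalised to DMSO and no-cell wells. HT-1080-IDH1KD cells, 750/well, had 48 h compound exposure at 37 °C.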
DT40 TDP1 CPT – qHTS for Inhibitors of human tyrosyl-DNA phosphodiesterase 1 (TDP1): qHTS in cells in presence of CPT; chicken DT40 Tdp1-/-;hTDP1 cells + 20 nM CPT, ATP luminescence, 48 h; Potency, µM (series often up to 46.2 µM), inactives show top-dose activity change, negative = growth inhibition, usual class: inhibitors; actives 12% (n = 420,000); AID 686979, 2013; also: nearly all actives have a fitted effect of over 55% in size
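Cell growth measured by CellTiter-Glo luminescence after a minimum 48 h, 37 C compound exposure with 20 nM CPT in Tdp1-knockout DT40 cells stably expressing hTDP1, seeded 400/well; qHTS titration format.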
KB-3-1 cytotox – qHTS assay for MDR1-selective chemotherapeutics: Primary screen using the parental adenocarcinoma cell KB-3-1 | KB-3-1 viability, CellTiter-Glo ATP luminescence, 72 h | Potency, µM (doses to about 46.1 µM), usual class: cytotoxic | actives 1.4% (n = 400,000) | AID 1347075, 2019; also: nearly all actives have a fitted effect of over 60% in size
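Parental KB-3-1 adenocarcinoma cells in phenol-red-free DMEM with 10% FBS were pin-treated with compounds at several concentrations, incubated 72 h at 37 °C, and viability read by CellTiter-Glo luminescence; concentration-effect curves were fitted after normalization.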
HT1080NT lethal – qHTS for induction of synthetic lethality in tumor cells producing 2HG: qHTS for the HT-1080-NT fibrosarcoma cell line; HT-1080-NT fibrosarcoma viability, CellTiter-Glo ATP luminescence, 48 h; Potency, µM (top dose mostly 46.1 µM), inactives show top-dose activity, negative = less viability, actives largely listed as cytotoxic; actives 1.6% (n = 360,000);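 also: NT is the 2HG producing partner of a matched IDH1 knockdown line; 0% = DMSO-treated cells and -100% = media-only wells without cells; nearly all actives have a fitted effect of over 55% in size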
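Compounds were tested in concentration-response format on HT-1080-NT cells for 48 hours at 37 degrees C. Cell viability came from CellTiter-Glo luminescence; curves were classified by r2, response magnitude and activity.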
An asterisk follows results filed as active; i = inactive; u = inconclusive; x = no result shown; [ ] = another dose, or the depositor's remark. Calls follow the shape of the dose curve; as a rule, active = well fitted curve in the direction sought with a large enough effect; inconclusive = small, poorly fitted or top-dose-only effect, or another doubt; inactive = no such curve, though single readings can be large; an effect the other way counts as inactive or inconclusive. Unless noted, % is scaled to controls: 0 for no effect and ±100 for the full control effect; potency is read from the fitted curve at half-maximal effect.

SMILES | DT40 TDP1 no CPT | KB-V1 MDR tox | HT1080 IDH1KD tx | DT40 TDP1 CPT | KB-3-1 cytotox | HT1080NT lethal
C=CC[C@]12C[C@@H](OC)C(=O)C=C1O[C@@H](c1ccc(OC)c(OC)c1)[C@H]2C | u | i | -1% | 18µM* | i | 7%
COc1cc(/C=C2/SC(=S)N(CC(=O)NNC(=O)c3ccc(F)cc3)C2=O)cc(OC)c1OC | -4% | u | 9% | -27% | i | 8%
Cc1cc(C)c(OCCCNCc2ccccc2)c(Br)c1 | 23µM* | i | -15% | 18µM* | i | -22%
Cn1c(SCC(=O)c2ccc3c(c2)Cc2ccccc2-3)nnc1-c1ccccc1 | 29µM* | i | -2% | -29% | i | -10%
CCC(C)(C)c1ccc(OCCCC[n+]2ccc(C)cc2)c(C(C)(C)CC)c1 | 1.2µM* | i | u | 2.3µM* | 12µM* | u
O=C(CNc1ccc(Br)cc1)Nc1ccc(S(=O)(=O)N2CCCCC2)cc1 | 29µM* | i | -16% | u | i | -23%
CCOc1ccc(C2C(C#N)=C(N)N(N(C)C)C3=C2C(=O)CC(C)(C)C3)cc1 (stereo not given) | -4% | i | 5% | -29% | i | -2%
Clc1ccc(-c2noc(CN(Cc3ccccn3)CC3CCCO3)n2)cc1 (stereo not given) | 16µM* | u | -4% | u | i | -10%
COc1ccc(OCC(=O)NCC(c2ccc(Cl)cc2)N2CCCCC2)cc1 (stereo not given) | u | i | x | 21µM* | i | x
COC(=O)c1c(NS(=O)(=O)c2ccc3ccccc3c2)sc2c1CCCC2 | -9% | 16µM* | u | -1% | i | -19%
CC(C)N1CCC1(C)C(=O)Nc1nccc2cccnc12 (stereo not given) | 5.2µM* | i | 2% | 4.1µM* | i | 7%
COc1ccccc1NC(C)C(=O)c1c[nH]c2ccccc12 (stereo not given) | u | i | x | 11µM* | i | x
CCCCOc1ccc(CONS(=O)(=O)c2ccc(NC(C)=O)cc2)cc1Cl | 15µM* | 15µM* | -6% | 13µM* | i | -6%
COc1ccc(C(=O)c2nccc3ccccc23)cc1 | -18% | i | 2% | 0% | i | 4%
COc1ccc(/C=C2\S/C(=N/S(=O)(=O)c3cccs3)NC2=O)cc1 | 3% | i | -8% | -4% | u | -8%
COC(=O)C1CCN(C(=O)/C(C)=C\c2ccccc2)CC1 | -5% | i | 20% | 12% | i | 24%
CCc1ccc(OCC(=O)OCC(=O)c2ccc3c(c2)NC(=O)CO3)cc1 | -23% | i | -17% | -8% | i | 2%
COc1ccc(C(CCN2CCCC(C)C2)c2c(OC)cc(OC)c3c2OC(=O)CC3c2cc(OC)c(OC)c(OC)c2)cc1 (stereo not given) | u | i | 0% | 16µM* | i | -7%
COc1ccc(OC)c(N/C(=N/C(=S)Nc2ccccc2)Nc2nc(C)cc(C)n2)c1 | 8.2µM* | i | 6% | u | i | 6%
CC(=O)c1ccc(OC2(C)CCN(CCOc3ccc(C)cc3)C2)cc1 (stereo not given) | 5.8µM* | i | -5% | 16µM* | i | -24%
CCC(=O)N1c2ccc(C)cc2C2=NNC(=S)NC21O (stereo not given) | u | i | 14% | u | i | 7%
O=C(CSc1nc2c(sc3ccccc32)c(=O)n1CCCN1CCCC1)NCc1ccccc1 | u | u | u | -62% | i | u
COc1ccc(-c2cc3nc(C)c(CCC(=O)N4CCN(c5ccc(F)cc5)CC4)c(C)n3n2)c(OC)c1 | 16µM* | i | x | 23µM* | i | x
CN(C)S(=O)(=O)N1CCN(c2ccnc3cc(Cl)ccc23)CC1 | 13µM* | i | -2% | 23µM* | i | -8%
COc1ccc(N2CCN(CCCNC(=O)c3nnc(Cc4ccc(F)cc4)o3)CC2)cc1 | u | i | x | 16µM* | i | x
SMILES | DT40 TDP1 no CPT | KB-V1 MDR tox | HT1080 IDH1KD tx | DT40 TDP1 CPT | KB-3-1 cytotox | HT1080NT lethal
Cc1cccc(-n2nnc(C(=O)Nc3ccc(F)cc3)c2N)c1 | u | u | -8% | u | i | 4%
CC1Oc2ccccc2N(CC(=O)NCCCN2CCOCC2)C1=O (stereo not given) | 2% | i | 8% | 4% | i | 10%
Cc1cc(C(=O)CSc2nnnn2-c2ccc(O)cc2)c(C)n1Cc1ccc2c(c1)OCO2 | u | 15µM* | -5% | u | u | -1%
COc1ccc2c(c1)c1c(c(=O)n(Cc3ccccc3)c(=O)n1CC(=O)Nc1ccccc1OC)n2C | -2% | i | x | 5% | i | x
O=C(CN1C(=O)NC2(CCCCCCC2)C1=O)NCc1ccc(Cl)cc1 | -23% | i | -16% | -10% | i | -4%
CCC[C@H]1CN(c2ccccc2)C(=O)[C@@H]1CC(=O)Nc1ccc(Br)cc1 | -2% | u | 0% | 4% | i | 0%
O=C(Cn1cc(F)c(=O)[nH]c1=O)c1ccco1 | -17% | i | -1% | -6% | i | -1%
O=C(c1cccnc1)N1CCN(S(=O)(=O)c2ccc3ccccc3c2)CC1 | u | 18µM* | 0% | -23% | 16µM* | -1%
COc1cc(OC)cc(-c2c(C#Cc3ccsc3)c3cc(-c4ccc(N(C)C)nc4)ccc3n2C)c1 | 21µM* | i | 1% | u | i | 12%
Cc1ccc(CN2CCN(c3ccccc3)CC2)o1 | u | i | 8% | -26% | i | 19%
COc1ccc(C(=O)Nc2ccc3ccccc3c2)cc1OC | -14% | i | 14% | 2% | i | 0%
Cc1ccc2nc(Nc3nc(CSc4nnnn4-c4ccccc4)cc(=O)[nH]3)nc(C)c2c1 | -98% | i | 3% | -91% | u | 3%
